Results on 40 compounds are retold here after ChEMBL document CHEMBL3433997, “St. Jude Leishmania screening dataset” (2016).

The inhibition is the change of the read-out against control, counted positive when it falls.

In the experiment the target is Glucose transporter (Leishmania mexicana) (UniProt O61059). Kind of experiment: ST_JUDE_LEISH: Cytotoxicity at 2uM final concentration against transgenic Leishmania Mexicana promastigotes LmGT2 that are glucose transport deficient and complemented with the L. Mexicana glucose transporter 2. Activity is measured by DNA content using SYBR green in vitro. The class given is functional.
Consider `O=c1cc(NCCCNCc2cc(F)cc(C(F)(F)F)c2)[nH]c2ccccc12`, for which the inhibition was found to be 4.38%. The result for `Cc1cc(N)c2cc(NC(=O)c3cc(C(F)(F)F)cc(C(F)(F)F)c3)ccc2n1` reads 0.8%. With `O=C(/C=C/c1ccc(Cl)c(Cl)c1)NCCCCCN1CCCC(C(=O)Nc2ccc(Cl)cc2)C1` (stereo not given), the inhibition is 2.58%. Consider `CCN(CCCN1CCCCC1)c1cc(C)nc(Nc2ccc(Br)cc2F)n1`, for which the inhibition is 1.34%. Take `O=C(CCN1CCCCC1)Nc1ccc(Nc2nccc(NCC(O)c3ccccc3)n2)cc1` (stereo not given): the inhibition was -2.39%. The value for `CC(=O)Nc1ccc(Nc2ncc([N+](=O)[O-])c(Nc3ccccc3C(N)=O)n2)cc1` was 1.93%; that for `CC(C)C[C@H](NC(=O)c1ccc(OCCN2CCOCC2)cc1)C(=O)N[C@H](/C=N/N1CCNC1=O)CCc1ccccc1` was 4.07%; that for `CCn1c(SC)nnc1C1CCCN(CC(=O)Nc2nc3ccc(OC)cc3s2)C1` (stereo not given) was 0.77%. The value for `Cc1cccc2nc(-c3cccc(-c4cccc(NC(=O)CC5NC(=O)c6ccccc65)c4)c3)[nH]c12` (stereo not given) was 3.21%; that for `CC(Nc1ccc2c(c1)OCCO2)C(=O)Nc1cc(C(F)(F)F)ccc1N1CCOCC1` (stereo not given) was 6.63%; that for `NC(=O)N1CCN(Cc2ccc(Br)cc2)CC1` was 1%. `COC(=O)Cn1c(C2CCN(CC3CCN(C(=O)/C=C/c4ccc(Cl)c(Cl)c4)CC3)CC2)nc2ccccc21`: the inhibition came out at 2.04%. In the case of `O=C(Nc1cccc(F)c1)N[C@H]1CCN(CCCCCNC(=O)C2CC2c2ccc(Cl)c(Cl)c2)C1` (stereo not given in full), the inhibition worked out at 0.83%. Turning to `CCN(CCCN1CCCCC1)c1cc(C)nc(Nc2cc(Cl)ccc2C)n1`, the inhibition amounted to 1.67%. As to `CCN(CCCN1CCCCC1)c1cc(C)nc(Nc2ccc(F)c(C(F)(F)F)c2)n1`, the inhibition is -0.24%. In the case of `CCNc1cc(C)nc(Nc2ccc(NS(=O)(=O)c3ccccc3)cc2)n1`, the inhibition worked out at 5.64%. The result for `CS(=O)(=O)Cc1ccc(Nc2nccc(-c3c(-c4cccc(NC(=O)c5c(F)cccc5F)c4)nn4ccccc34)n2)cc1` reads 9.09%; that for `COc1ccc2nccc(NCC3(O)CCC(NCc4cc5c(cn4)OCCO5)CC3)c2n1` (stereo not given), -2.58%; that for `c1ccc(C2=NN=C(c3ccccn3)C3C4CC(C23)C2C3CC(c5ccccc53)C42)nc1` (stereo not given), 1.22%.

`Cc1ccc(NC(=O)NCCCCCN2CCC(c3c[nH]c4ccccc34)CC2)cc1I`: the inhibition worked out at 3.15%.

As for `Clc1ccc(Nc2nc(-c3ccccn3)cs2)nc1`, the inhibition came to 22.7%. With `O=C(Nc1ccc(F)cc1)NC1CCN(c2ccnc3cc(Cl)ccc23)C1` (stereo not given), the inhibition is -1.87%. As to `CCOC(=O)Cn1ccc2c(NCc3ccccc3)nc(C)nc21`, the inhibition came out at 2.53%. The value for `O=C(CCc1c[nH]cn1)Nc1ccc(-c2ccc(-c3nc4cc(F)ccc4[nH]3)cc2)cc1` was 1.81%. The value for `CO/C(=C\C=C\c1cc2cc(Cl)c(Cl)cc2[nH]1)C(=O)NCCCN1CCN(c2ccncc2)CC1` was 3.48%; that for `COc1cccc(Nc2nccc(NCC(O)c3ccc(C(F)(F)F)cc3)n2)c1` (stereo not given) was 2.75%; that for `O=C(NC1CCN(Cc2ccsc2)CC1)c1ccc(-c2cccc(C(F)(F)F)c2)s1` was 0.59%. Regarding `COc1ccc2nccc([C@@H](O)CN3CCC(NCC4COc5ccccc5O4)CC3)c2c1` (stereo not given in full), the inhibition stood at 1.37%. Consider `O=C(Nc1cccc2ccccc12)N1CCc2cc3nccc(N4CCN5CCC[C@H]5C4)c3cc21`, for which the inhibition turned out to be 4.23%. The result for `Cc1nc(C)c(-c2ccc(C(=O)c3ccc(Cl)cc3)cc2)c(O)c1Cl` reads 9.25%; that for `CC(=O)c1ccc2c(c1)C(NC(=O)c1cccc(Cl)c1Cl)C(CO)C(C)(C)O2` (stereo not given), -1.69%; that for `Cc1cc(C(F)(F)F)n2nc(C3CCN(Cc4cc(C)c(O)c(C)c4)C3)cc2n1` (stereo not given), -0.59%. In the case of `Oc1ccc2nc(N3CCNCC3)nc(NCCCc3ccccc3)c2c1`, the inhibition amounted to 0.5%. The result for `CCc1cn(CCOC)c2ccc(C(=O)N[C@@H](Cc3ccccc3)[C@H](O)CNC(C)(C)CCCC(C)C)cc12` reads 1.51%; that for `COc1cc2c(cc1C(F)(F)F)N(C(=O)Nc1ccc(Br)cn1)CC2`, -1.31%. As for `N=C(N)c1ccc(NC(=O)c2cc(Sc3ccc(O)c(C(=O)Nc4ccc(C(=N)N)cc4)c3)ccc2O)cc1`, the inhibition is 4.34%. The result for `Cc1cccc2nc(-c3cccc(-c4cccc(NC(=O)c5cccnc5Cl)c4)c3)[nH]c12` reads 3.23%; that for `O=C(Nc1ccc(F)c(F)c1)c1ccc(CN2CCCN(Cc3cccc(O)c3)CC2)cc1`, 3.84%; that for `COc1ccccc1N1CCN(CCCCN(C(=O)Nc2cccc(Cl)c2)C(=O)Nc2cccc(Cl)c2)CC1`, 10.6%.

Consider `CCN(CC)CCOc1ccc(C(O)(C#CC(O)(c2ccc(C)cc2)c2ccc(OCCN(CC)CC)cc2)c2ccc(C)cc2)cc1` (stereo not given), for which the inhibition came to 1.02%.
